# Reference: PubChem BioAssay AID651706 (NMMLSC, 2012)
# About 55 (2%) of roughly 2,300 compounds were called active.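 Rule for the calls: active = share of green or green-and-red cells above 9 and 9% in run 1 or 4 and 3% in run 2; inactive = the rest, inconclusive results apart.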 A selection follows.
# Experiment: differentiation of ER-HoxA9 arrested myeloid cells – cell-based, GFP/Mac1 flow cytometry, cherry pick 01, confirmation (AID 651706);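 for differentiation response: plate controls were double positive share in DMSO wells for no effect and share in positive control wells for full effect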;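 for double positive cells: share of live cells carrying both lysozyme GFP and MAC1 staining after four days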
# Settings: ER-HoxA9 myeloid progenitors, stronger effect = higher value; differentiation response: GFP/Mac1 double-positive flow; double positive cells: measured here: percent double positive cells
Structure (SMILES),differentiation response,double positive cells [%]
CCOC(=O)c1c(-c2cccc(C)c2)csc1NC(=O)c1c(-c2ccccc2)noc1C,0.75% (inactive),0.25
CC(C)CC(COCc1ccc(Cl)cc1)N1CCN(C(=O)c2ccc(C(F)(F)F)cc2)CCC1=O (stereo not given),2.15% (inactive),1.95
CCC1CCCCN1CCCNC(=O)Cn1nc(-c2ccccc2)ccc1=O (stereo not given),3.1% (inactive),2.25
COc1ccc(N(CC(=O)NC2CCCCCCC2)S(=O)(=O)c2c(C)nn(C)c2C)cc1,1.75% (inactive),0.95
C=CCNc1nnc(SCC(=O)N2CCCCC2)c2ccccc12,2.2% (inactive),1.55
O=C(CN1C(=O)NC(Cc2c[nH]c3ccccc23)C1=O)Nc1ccccc1C(F)(F)F (stereo not given),1.7% (inactive),1.2
CCOc1ccc(NC(=O)CSc2nc3c(c(=O)n2-c2ccccc2OC)SCC3)cc1,2.25% (inactive),1.4
Cc1ccc2c(c1)c1ncn(Cc3ccc(F)cc3)c(=O)c1n2C,2% (inactive),0.8
CCOC(=O)C1=C(CN2CCc3ccccc32)NC(=O)NC1c1cccc([N+](=O)[O-])c1 (stereo not given),12.3% (active),8.95
Cc1cc(C)c(S(=O)(=O)NCC2CCC(C(=O)NCc3ccc4c(c3)OCO4)CC2)c(C)c1 (stereo not given),3.7% (inactive),1.35
Cc1nc(C)c(-c2nnc(-c3cccc(S(=O)(=O)N(C)C)c3)o2)cc1C(=O)NN,4.1% (inactive),1.3
CC1(C)CC(=O)C2=C(C1)Nc1cc(C(=O)c3ccccc3)ccc1NC2c1ccccn1 (stereo not given),1.95% (inactive),1.65
CC(CNc1ccc([N+](=O)[O-])cc1)NC(=O)c1ccccc1Br (stereo not given),1.65% (inactive),1
COc1ccccc1N1CCN(C(=O)c2cc(-c3ccc(Br)cc3)on2)CC1,1.9% (inactive),1.65
Cc1nn(-c2cc(Cl)ccc2N)c(=O)c2ccccc12,1.3% (inactive),1
CC1=C(C(N)=O)C(c2ccc3c(c2)OCO3)n2nc(-c3cccc(C)c3)nc2N1 (stereo not given),4.8% (inactive),5.05
O=C(CCCN1C(=O)CCC1=O)Nc1ccc(Cl)c(C(F)(F)F)c1,1.55% (inactive),1.1
CSc1nnc(-c2ccncc2)n1CCCN1CCCC1=O,1.75% (inactive),1.15
Cc1ccc2nc(-c3ccccn3)cc(C(=O)Nc3ccc4c(c3)OCO4)c2c1,1.4% (inactive),0.8
Cc1cccc(OCC(O)CN2CCN(CCN3C(=O)c4cccc5cccc(c45)C3=O)CC2)c1C (stereo not given),0.25% (inactive),0
CN1OC(COC(=O)c2ccc(Cl)cc2)CC1c1ccccc1 (stereo not given),1.05% (inactive),0.8
CC(C)(C)OC(=O)CNC(=O)c1[nH]cnc1C(=O)N[C@@H](Cc1ccccc1)C(=O)OCc1ccccc1,1.85% (inactive),1.95
CCOc1ccc(C(=O)Nc2ccc(S(=O)(=O)NCC3CCCO3)cc2)cc1OCC (stereo not given),1.5% (inactive),1.2
O=C(Cn1cc(-c2nnnn2-c2ccc(Cl)cc2)c(=O)c2ccccc21)c1ccccc1,3.55% (inactive),2.6
Cc1ccc(Nc2cc(C)nc3c(C)ccc([N+](=O)[O-])c23)cc1,11.4% (inactive),0.55

Structure (SMILES),differentiation response,double positive cells [%]
Clc1ccc(-c2nnc(SCc3nc4ccccc4s3)o2)cc1,1.05% (inactive),1
O=C1c2ccccc2C(=O)N1Cc1cc(-c2ccccc2Cl)no1,2.85% (inactive),1.25
CC1CCCC(NC(=O)CN2CCN(Cc3ccc(Cl)cc3)C2=O)C1C (stereo not given),4.75% (inactive),2.6
COc1ccc(C(C(=O)NCc2ccccc2)n2c(=O)c(-c3ccccc3)nc3ccccc32)cc1 (stereo not given),29.1% (inactive),12.2
CC#CC[N+](C)(C)CCCCCC,5.9% (inactive),3.9
Cc1ccc(-n2nc3cc(C)c(NC(=O)c4cccnc4)cc3n2)cc1,5.4% (inactive),1.05
CN1CCC(CN)(N2CCN(c3ccccc3)CC2)CC1,1.95% (inactive),1.25
O[C@H]1C[C@H](c2ccc(Cl)cc2)N(Cc2cccs2)C[C@@H]1n1cc(C2CC2)nn1,18.4% (active),13.1
CC(=O)Nc1ccc(S(=O)(=O)Nc2ccc(N3CCOCC3)c(F)c2)cc1,1.45% (inactive),1
CC(=O)Nc1ccc(S(=O)(=O)Nc2ccc(N3CCCCC3)cc2)cc1,0% (inactive),0
O=S(=O)(c1ccc(Br)cc1)c1nc(-c2ccccc2)oc1NCc1cccnc1,50.5% (inactive),50.2
COc1ccc(-c2ccc(OC(=O)NC3CCS(=O)(=O)C3)cc2)cc1 (stereo not given),2.2% (inactive),0.5
Fc1cccc(Cl)c1CSc1ccc(-c2ccco2)nn1,1.2% (inactive),0.8
Cc1nn(-c2ncccn2)c2c1C(=O)CC(C)(C)C2Br (stereo not given),1% (inactive),0.85
Cc1ccc(-c2nc(C#N)c(NCCCn3ccnc3)o2)cc1,1.5% (inactive),1.1
O=C(NCC1CCCCC1)NCC1CCCCC1,0.8% (inactive),0.5
O=c1oc2ccccc2cc1-c1csc(Nc2ccc(O)cc2)n1,27.4% (inactive),12.5
COc1ccccc1CNC(=O)c1cc(-c2cc(Cl)ccc2C)n[nH]1,0.15% (inactive),0
Nc1ccc2nc3c(=O)[nH]c(=S)[nH]c3nc2c1,11.7% (inactive),1.75
O=S(=O)(NCc1cccnc1)c1ccc(Cl)nc1,1.35% (inactive),1.1
COc1cccc(NC(=S)NCc2ccccn2)c1,1.3% (inactive),1.3
Nc1nc(Nc2ccccc2F)nc(NC2CCCCC2)c1[N+](=O)[O-],51.1% (inactive),25
O=C(Nc1cccc(-c2nc3ncccc3o2)c1)c1ccco1,1% (inactive),0.45
Cn1c(CNC(=O)c2ccccc2F)nnc1SCc1ccc(F)cc1,2.7% (inactive),1.1
COc1cc(/C=C(\C#N)c2nc3ccccc3[nH]2)ccc1O,20.1% (inactive),1.25
